This is an account of results in PubChem BioAssay (Tox21).

The nature of assay [1]: qHTS assay for small molecules that induce genotoxicity in human embryonic kidney cells expressing luciferase-tagged ATAD5 (AID 651632). Also: nearly all actives have a fitted effect of over 15% in size. In outline:
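Quantitative HTS in HEK293T expressing luciferase-tagged ATAD5, whose levels rise upon DNA damage. Exposure ran 16 hr at 37C and 5% CO2, with luminescence read 30 min after Amplite addition at room temperature.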

Assay [2] in a line: qHTS assay for small molecule agonists of the p53 signaling pathway - cell viability (AID 651633; calls by dose curve; also: nearly all actives have a fitted effect of over 30% in size; also: potency is read from the fitted curve at half-maximal effect). In outline:
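p53RE-bla cells, seeded at 4,000 per well and rested 5 h at 37 C/5% CO2, received compounds in DMSO for 16 h at 37 C. CellTiter-Glo was then added, and luminescence was read after 30 min at room temperature to gauge cytotoxicity.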
Background: In qHTS, concentration-response curves come from the screen itself.

A short description of assay [3]: qHTS assay for small molecules that induce genotoxicity in human embryonic kidney cells expressing luciferase-tagged ATAD5 - cell viability (AID 651634; calls by dose curve; also: nearly all actives have a fitted effect of over 25% in size). In outline: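 After 15.5 hr incubation with compound at 37C, 5% CO2, HEK293T ATAD5-luciferase cells received CellTiter-Fluor reagent; fluorescence intensity was quantified following 30 min at 37C.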
A short description of assay [4]: qHTS assay for small molecule disruptors of the mitochondrial membrane potential (AID 720635). Also: potency is read from the fitted curve at half-maximal effect. In outline: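 HepG2 cells (2,000/well) attached overnight at 37C, then took compound for 1 hr at 37C, 5% CO2. Mito-MPS dye was added for 30 min; fluorescence was read at 490/535 nm (monomers) and 540/590 nm (aggregates).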
Assay [5] in a line: qHTS assay to test for compound auto fluorescence at 590 nm (red) in HepG2 cells (AID 720674). The method in brief:
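Compound auto-fluorescence is scored relative to Rose Bengal sodium, measured at 540/590 nm in live HepG2 cultures after 1 hr compound contact (37 C, 5% CO2).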

Assay [6] is described as follows: qHTS assay to test for compound auto fluorescence at 535 nm (green) in HepG2 cells (AID 720675).
Assay [7] can be described thus: qHTS assay to test for compound auto fluorescence at 460 nm (blue) in HEK293 cells (AID 720678). In outline:
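Auto fluorescence in the blue band was quantified as triamterene equivalency. HEK293 cells were seeded at 2,000/well, dosed after a 4-5 hr attachment, and kept overnight at 37C before the 405/460 nm reading.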

Assay [8] in a line: qHTS assay to test for compound auto fluorescence at 535 nm (green) in HEK293 cells (AID 720680).
Assay [9] can be described thus: qHTS assay to test for compound auto fluorescence at 460 nm (blue) in HEK293 cell free culture (AID 720681). In outline: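 Test compounds were pinned into cell-free culture medium (DMEM with 10% FBS) and fluorescence was read directly at Ex/Em 405/460 nm. Signals were expressed as fluorescence equivalents of triamterene, with DMSO vehicle as control.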
Assay [10] is described as follows: qHTS assay to test for compound auto fluorescence at 535 nm (green) in HEK293 cell free culture (AID 720682). In outline: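 Cell-free medium (DMEM, 10% FBS) receives compound or DMSO by pintool. Plate read directly at Ex 485/Em 535 nm. Signal converted to fluorescein equivalency.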
Assay [11] is described as follows: qHTS assay to test for compound auto fluorescence at 590 nm (red) in HepG2 cell free culture (AID 720684). In outline: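 Ex 540 / Em 590 nm read of compound in cell-free MEM (10% FBS). Rose Bengal sodium reference.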
Assay [12] can be described thus: qHTS assay to test for compound auto fluorescence at 460 nm (blue) in HepG2 cell free culture (AID 720685). In outline: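 Cell-free plates of MEM plus 10% FBS received 23 nL compound or DMSO vehicle; blue-channel (405/460 nm) intensity scored against triamterene as reference fluorophore.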
A short description of assay [13]: qHTS assay to test for compound auto fluorescence at 535 nm (green) in HepG2 cell free culture (AID 720686).
The nature of assay [14]: qHTS assay to test for compound auto fluorescence at 460 nm (blue) in HepG2 cells (AID 720687). In outline:
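Cells (2,000/well in MEM with 10% FBS) attached overnight at 37 C, then were exposed to compound or DMSO for 1 hr at 37 C, 5% CO2. Fluorescence read at Ex/Em 405/460 nm, expressed as triamterene-equivalent signal.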

For assay [15], the target named is Glucocorticoid receptor (Homo sapiens) (UniProt P04150). Description: qHTS assay to identify small molecule agonists of the glucocorticoid receptor (GR) signaling pathway (AID 720691; active = well fitted activation curve with a large enough effect in the signal ratio in the repeat runs, not every such curve was filed as active; the % refers to the signal ratio). Particulars: GR-bla HeLa, beta-lactamase reporter ratio, 18 h; activation: at 62.4 µM (top of the series) unless noted. The method in brief:
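Cells: GR-bla HeLa, endogenous GR with stably integrated GRE-beta-lactamase reporter. Treatment 18 h, 37 C, compounds delivered in DMSO. Detection via LiveBLAzer B/G FRET substrate, 2 h RT, fluorescence intensity.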

For assay [16] the target is unchanged. Description: qHTS assay to identify small molecule antagonists of the glucocorticoid receptor (GR) signaling pathway (AID 720692; active = well fitted inhibition curve with a large enough effect in the signal ratio in the repeat runs, not every such curve was filed as active; the % refers to the signal ratio). In outline: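 Quantitative HTS in antagonist format: HeLa cells expressing endogenous GR and a stably integrated GRE-bla reporter, stimulated with 5 nM dexamethasone (final) alongside test compounds for 18 h.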
Assay [17] is described as follows: qHTS assay for small molecule disruptors of the mitochondrial membrane potential - cell viability (AID 720634; calls by dose curve;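 also: human HepG2 liver cancer cells; nearly all actives have a fitted effect of over 20% in size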). In outline: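 ATP-based luminescent viability readout (CellTiter-Glo, 30 min, room temperature) in HepG2 cells multiplexed with the m-MPI membrane potential dye; compound exposure lasted 1 hr at 37 C.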
Assay [18] can be described thus: qHTS assay to test for compound auto fluorescence at 590 nm (red) in HEK293 cells (AID 720679). The method in brief:
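Autofluorescence equivalency to Rose Bengal sodium, 540/590nm, in HEK293 cells exposed overnight to 23 nL compound per well.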

The nature of assay [19]: qHTS assay to test for compound auto fluorescence at 590 nm (red) in HEK293 cell free culture (AID 720683). In outline: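 Tox21 10K library compounds were pinned into cell-free DMEM with 10% FBS and fluorescence was read at excitation 540 nm. Activity is expressed as Rose Bengal sodium equivalency.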

Structures are written as SMILES. Values without a mark were called inactive. Records with an inconclusive call do not appear. The source made the active and inactive calls. Unless noted, calls follow the shape of the dose curve; as a rule, active = well fitted curve in the direction sought with a large enough effect in the repeat runs; inconclusive = weak or mixed curves; inactive = no such curve, though single readings can be large; an effect the other way counts as inactive or inconclusive.
% is scaled to controls: 0 for no effect and ±100 for the full control effect.

Glucocorticoid receptor (Homo sapiens), sequence (P04150 whole entry, looked up): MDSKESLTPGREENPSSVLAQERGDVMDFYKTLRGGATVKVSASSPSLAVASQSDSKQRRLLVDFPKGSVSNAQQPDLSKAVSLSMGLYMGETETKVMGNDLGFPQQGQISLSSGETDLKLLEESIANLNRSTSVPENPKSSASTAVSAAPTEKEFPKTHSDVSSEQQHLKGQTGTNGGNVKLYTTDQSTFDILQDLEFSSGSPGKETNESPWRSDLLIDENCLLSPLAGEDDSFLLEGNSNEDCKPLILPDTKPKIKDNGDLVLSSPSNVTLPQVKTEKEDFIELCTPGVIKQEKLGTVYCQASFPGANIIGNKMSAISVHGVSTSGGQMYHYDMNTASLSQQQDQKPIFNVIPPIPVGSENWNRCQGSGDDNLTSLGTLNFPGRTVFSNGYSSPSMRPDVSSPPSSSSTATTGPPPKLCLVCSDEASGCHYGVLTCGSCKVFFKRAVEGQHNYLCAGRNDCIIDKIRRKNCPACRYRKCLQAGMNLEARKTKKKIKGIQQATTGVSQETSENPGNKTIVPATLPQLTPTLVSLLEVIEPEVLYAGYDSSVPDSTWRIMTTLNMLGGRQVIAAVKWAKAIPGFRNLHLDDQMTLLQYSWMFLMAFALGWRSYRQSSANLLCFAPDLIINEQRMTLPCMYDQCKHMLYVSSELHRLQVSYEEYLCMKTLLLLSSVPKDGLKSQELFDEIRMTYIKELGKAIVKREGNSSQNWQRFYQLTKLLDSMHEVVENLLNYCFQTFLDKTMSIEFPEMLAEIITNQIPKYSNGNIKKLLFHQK

Regarding `COc1cc2nc(N(C)CCCNC(=O)C3CCCO3)nc(N)c2cc1OC` (configuration not stated), the Potency entry in assay [1], in assay [2], in assay [3], in [4], in [15] and in assay [16] was “inactive” in each case. In assay [5], the fluorescence, relative to Rose Bengal is -0.119% [at 18.6 µM]. The fluorescence, % of fluorescein control in assay [6] was -0.0701% [at 18.6 µM]; in assay [13], -0.0969% [at 18.6 µM]. Moreover, the fluorescence, % of triamterene in assay [7] was -0.108% [at 18.6 µM]. For the same compound, the fluorescence, % of fluorescein in assay [8] is -0.0302% [at 18.6 µM]. Besides, the fluorescence, % of fluorescent control in [9] was -0.0154% [at 18.6 µM]; in assay [12], -0.0022% [at 18.6 µM]; in [14] it was 0.136% [at 18.6 µM]. Also, the activity change in assay [10] was -0.131% [at 18.6 µM]. Further, in assay [11], the fluorescence, % of Rose Bengal is -0.324% [at 18.6 µM].

`CCOC(=O)C1=C[C@]2(CC)CCCN3CCc4c(n1c1ccccc41)[C@@H]32`: the Potency result in [1], in assay [2], in [3], in assay [17], in assay [5] and in assay [6] was “inactive” each time. The Potency result in [18], in [11], in assay [13], in [15] and in [16] was “inactive” each time. The call in assay [7], in assay [8], in [10], in [12] and in assay [14] was inactive.

Consider `CCC(Cl)CCC(Cl)C(Cl)CC(Cl)C(Cl)C(Cl)CCl` (configuration not stated), for which the Potency result in assay [1], in [2], in assay [3], in assay [5], in assay [6] and in [18] was “inactive” throughout. In addition, the Potency entry in assay [11], in assay [13], in assay [15] and in assay [16] was “inactive” throughout. Also, the call in assay [7], in [8], in assay [9], in [10], in [12] and in [14] was inactive.

In the case of `CN(C)CCN(Cc1ccccc1)c1ccccn1`, the Potency result in [1], in [2], in assay [3], in [17], in [5] and in [6] was “inactive” in each case. For the same compound, the Potency result in assay [19], in assay [11], in assay [13] and in [15] was “inactive” each time. In addition, the compound was called inactive in assay [7], in [8], in assay [9], in [10], in assay [12] and in [14].

Turning to `Cc1c(N)cccc1[N+](=O)[O-]`, the Potency entry in assay [1], in assay [2], in assay [17], in assay [4], in assay [5] and in [6] was “inactive” in each case. The Potency entry in assay [18], in assay [19], in [11], in [13], in assay [15] and in assay [16] was “inactive” each time. In addition, the compound was classed as inactive in assay [7], in assay [8], in assay [9], in assay [10], in [12] and in [14].

As to `CC1CCC(=O)C1=O` (configuration not stated), the Potency entry in assay [1], in assay [3], in assay [17], in assay [4], in assay [5] and in assay [6] was “inactive” throughout. Further, the Potency entry in assay [18], in assay [19], in assay [11], in assay [13] and in [15] was “inactive” in each case. In addition, the compound was called inactive in [7], in assay [8], in assay [9], in [10], in [12] and in assay [14].

`C=C1C(=C/C=C2\CCC[C@]3(C)[C@@H]([C@H](C)/C=C/[C@@H](O)C4CC4)CC[C@@H]23)C[C@@H](O)C[C@@H]1O`: the Potency entry in assay [1], in assay [17], in assay [6], in [19], in [11] and in assay [13] was “inactive” each time. Further, in assay [15], the Potency result was “inactive”. Moreover, the Potency in [2] was 26.6 µM (active); in assay [4] it was 22.1 µM (active). Besides, the compound was classed as inactive in assay [7], in [8], in assay [9] and in assay [14].
